From the supplement of paper PMC3334620
Whole data set: some 33,000 sequences, median “E-score (-0.5 to 0.5)” near -0.016, cut for the highest 2% near 0.3. Many of the other results were omitted from the sample, so the highest values are more common in it than they were.

target: T1, Yer184c (UniProt P39961); assay: PBM E-score (8-mer binding enrichment) (E-score (-0.5 to 0.5)); higher = stronger / more preferred TF binding; details: protein concentration: 100 nM; construct: GST-full length
T1 sequence: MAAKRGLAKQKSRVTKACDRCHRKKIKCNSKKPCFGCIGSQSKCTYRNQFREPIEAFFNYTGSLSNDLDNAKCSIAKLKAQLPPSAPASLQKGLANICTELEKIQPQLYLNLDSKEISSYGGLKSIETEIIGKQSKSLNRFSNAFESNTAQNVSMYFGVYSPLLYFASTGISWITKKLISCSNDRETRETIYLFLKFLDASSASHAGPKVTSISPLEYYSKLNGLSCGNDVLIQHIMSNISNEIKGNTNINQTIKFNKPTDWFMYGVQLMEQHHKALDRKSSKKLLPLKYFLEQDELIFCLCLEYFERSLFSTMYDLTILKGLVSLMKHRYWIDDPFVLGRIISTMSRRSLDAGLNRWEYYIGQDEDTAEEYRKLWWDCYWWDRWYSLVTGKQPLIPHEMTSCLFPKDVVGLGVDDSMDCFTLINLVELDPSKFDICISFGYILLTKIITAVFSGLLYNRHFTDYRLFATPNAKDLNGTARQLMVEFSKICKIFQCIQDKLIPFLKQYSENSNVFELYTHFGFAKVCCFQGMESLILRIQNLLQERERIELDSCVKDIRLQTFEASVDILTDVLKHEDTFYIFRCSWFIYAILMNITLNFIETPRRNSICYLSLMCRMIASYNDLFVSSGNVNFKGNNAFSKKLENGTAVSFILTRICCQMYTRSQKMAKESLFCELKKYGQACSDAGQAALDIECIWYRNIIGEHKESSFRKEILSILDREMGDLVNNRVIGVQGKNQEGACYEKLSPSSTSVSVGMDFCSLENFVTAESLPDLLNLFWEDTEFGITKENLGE
How it was run: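 Universal all-10-mer Agilent arrays, fresh or stripped once, were converted to double-stranded form by primer extension. GST-tagged yeast transcription factors from PURExpress in vitro transcription/translation, full-length or DNA-binding domain only, were applied at about 100-200 nM and detected with fluorescent anti-GST. After masliner normalisation, the Universal PBM Analysis Suite scored each ungapped eight-base word together with its reverse complement by E-score.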

Row | Sequence | PBM E-score
1 | ACAGCTAA | -0.0181
2 | CCGAGCGA | 0.244
3 | GAATCGGA | 0.318
4 | GTCAAGAA | 0.0525
5 | CTAGTGAG | -0.0187
6 | AGAGCCGA | 0.26
7 | CGGGTTCC | 0.246
8 | CACCGAAC | 0.143
9 | CCGAACTA | 0.323
10 | CACCGGCG | 0.238
11 | CGGCCGGA | 0.402
12 | CATTTCCG | 0.3
13 | GGGTTAGA | -0.134
14 | CGCCGGGC | 0.286
15 | TCGGTTAA | 0.333
16 | GCCTTAAC | -0.171
17 | TAAAATTA | 0.341
18 | CACCGGAG | 0.173
19 | AGGTCCGA | 0.197
20 | ACCGGCAC | 0.363
21 | GAGCAACA | 0.128
22 | ATTGTTCA | 0.112
23 | CAGCCTGA | -0.0443
24 | CCTAGTTA | 0.0429
25 | ATCGGCGC | 0.275

Row | Sequence | PBM E-score
26 | ATTGAGCG | -0.0456
27 | ATTTCTCC | 0.122
28 | GAGGGAGC | -0.277
29 | TGACGGAA | 0.17
30 | CGCCGGCC | 0.35
31 | CACATTCG | 0.097
32 | AAGGCCGA | 0.338
33 | ACGGATAG | 0.139
34 | ATAAATTG | 0.254
35 | ACGAATAA | 0.0316
36 | CCGGATAA | 0.4
37 | CCGGCAAG | 0.331
38 | AATAAATA | 0.414
39 | CCGAACGG | 0.325
40 | AGCGCCGA | 0.357
41 | CGGGCCCA | 0.0473
42 | GGAGGGCC | -0.308
43 | GGAAATTA | 0.201
44 | AATATGCA | -0.0575
45 | GAGCCCGC | -0.212
46 | ACGGCCGA | 0.355
47 | GCCGGGAC | 0.263
48 | CAATATTA | 0.133
49 | GCAGTACA | -0.0532
50 | GCGGTTAA | 0.0539

Row | Sequence | PBM E-score
51 | ACTCTGCG | 0.013
52 | ATAGAACA | -0.0179
53 | AACTCGAT | 0.12
54 | CGGATACG | 0.247
55 | CACCCGTG | -0.169
56 | GTTGCCGA | 0.373
57 | AGCCAGTC | -0.153
58 | GATTCCGC | 0.0917
59 | TGCCGTAA | 0.0109
60 | GTTGCCCA | -0.0158
61 | ACCGAGCC | 0.221
62 | GCTTTTCC | 0.109
63 | GATTCGCA | 0.131
64 | CCGATTCC | 0.164
65 | GATGAGCC | -0.0364
66 | AGAGCCAT | -0.101
67 | AATATTCC | 0.342
68 | GACTGCCC | -0.309
69 | ATCCGACC | 0.0769
70 | CGGTCGCA | -0.0193
71 | CCGGGTAA | 0.348
72 | GGGCGGAA | 0.0682
73 | TTATATAA | 0.225
74 | ATGGTATA | -0.0158
75 | ATAAGGTC | -0.0447

Row | Sequence | PBM E-score
76 | CTTTAGTA | -0.0339
77 | AGCCGAGG | 0.336
78 | CCGCCGGA | 0.316
79 | CGGCACTC | 0.124
80 | CGGAAAAA | 0.394
81 | CCCTCAAG | -0.297
82 | AGGTTATC | -0.0359
83 | CTCCCACA | -0.184
84 | GCCCGCAC | -0.0678
85 | ACGGACTC | 0.0365
86 | CCGAAAAC | 0.243
87 | TAAAGCGA | 0.0559
88 | GAACTTGC | 0.0842
89 | AGGCGATA | -0.12
90 | AGCCGGAT | 0.402
91 | AGACCGAA | 0.305
92 | ACGGCCGG | 0.372
93 | AATGGTAC | -0.00404
94 | AGCCACTA | -0.112
95 | GCTGAACC | 0.0738
96 | ACTCTCGA | -0.0924
97 | CAGCCGCA | -0.134
98 | CTCCGGCC | 0.125
99 | ACTCCGGC | 0.326
100 | CCGGTTGA | 0.321

Row | Sequence | PBM E-score
101 | GCTCGGAC | 0.187
102 | AGAGATAC | -0.0106
103 | ACCCGGCA | 0.187
104 | ATATATCA | 0.115
105 | GAACCGGA | 0.349
106 | AGGAGCGA | -0.0501
107 | GTTGGAGA | 0.0278
108 | TAGACCTA | -0.0542
109 | AACCGGTG | 0.214
110 | CTTTATTC | 0.0145
111 | AAACCGGC | 0.313
112 | CACCGAGC | 0.231
113 | CCAGCCGA | 0.205
114 | ACCGGCCA | 0.173
115 | AAGCGCTC | 0.0112
116 | CTCTTTCC | -0.089
117 | CCCCGGAC | 0.0445
118 | ACTCTGGC | -0.105
119 | AAATATTA | 0.206
120 | ATGATAAA | 0.271
121 | CAACCGCG | 0.306
122 | CATCGGAA | 0.278
123 | AGTAGCAT | -0.0361
124 | CGGCGGAA | 0.298
125 | CAAAGATC | 0.154

Row | Sequence | PBM E-score
126 | CCTCAGCC | -0.233
127 | GCAGGAAC | -0.0354
128 | ATTCGGTA | 0.329
129 | ACGGGACC | -0.109
130 | CGGACAAG | 0.234
131 | ATACGACC | -0.182
132 | AACACCGG | 0.37
133 | AGAGCCGG | 0.314
134 | GGGCATTA | -0.199
135 | AGTTTCCG | 0.392
136 | AGTCTGAG | -0.14
137 | CCGGTCCC | 0.0884
138 | CAACCGGA | 0.373
139 | TGTCCGAA | 0.334
140 | AGGAACTA | -0.103
141 | ATTGCAAC | 0.0297
142 | CCAAGCGG | -0.15
143 | ATACCGAT | 0.11
144 | GAACCTCC | -0.0558
145 | ATAACGGA | 0.278
146 | ATGCTATG | -0.117
147 | GAAGAGTA | 0.113
148 | AGTCGGCC | 0.135
149 | CCGAAGAA | 0.345
150 | ATGAAACA | 0.02

Row | Sequence | PBM E-score
151 | ATATCTTG | 0.0464
152 | AGGAACAC | 0.161
153 | CTCTCCGA | 0.149
154 | TTAGCTAA | 0.0769
155 | CTCATTAA | 0.067
156 | CATCGGCA | 0.211
157 | CACGTTCG | -0.203
158 | AATTCGGG | 0.103
159 | CCTCTTCG | -0.00118
160 | GACGAAGA | 0.0167
161 | ATGCCGTG | 0.115
162 | CAACTACC | -0.0226
163 | AATAACGA | 0.068
164 | GGCGGCGA | 0.0554
165 | ATGCCGGG | 0.244
166 | CGTCCGAA | 0.239
167 | CGGCAAGA | 0.317
168 | AAGGGCGA | -0.211
169 | CCTGGGCA | -0.276
170 | CTAGTAAC | -0.0898
171 | CCGGCCCG | 0.386
172 | TCGAAAAA | 0.169
173 | ATAGCCGA | 0.299
174 | CAGTATAC | -0.0142
